Compound activity from PubChem BioAssay.
Shown is part of a subset that was picked to be rich in hits.
PI4K2A block = blocks human PI4K2A kinase activity. Q9BTU6. AID 1346378. purified PI4K2A, ADP-Glo luminescence, 1 h; hits give low values. hit rate 0.13% among 420,000. activity change, negative = inhibition, % at 76.9 µM; in the data active = activity change below about -50%; inconclusive = mostly about -30% to -49%
Target sequence (Q9BTU6 whole entry, looked up): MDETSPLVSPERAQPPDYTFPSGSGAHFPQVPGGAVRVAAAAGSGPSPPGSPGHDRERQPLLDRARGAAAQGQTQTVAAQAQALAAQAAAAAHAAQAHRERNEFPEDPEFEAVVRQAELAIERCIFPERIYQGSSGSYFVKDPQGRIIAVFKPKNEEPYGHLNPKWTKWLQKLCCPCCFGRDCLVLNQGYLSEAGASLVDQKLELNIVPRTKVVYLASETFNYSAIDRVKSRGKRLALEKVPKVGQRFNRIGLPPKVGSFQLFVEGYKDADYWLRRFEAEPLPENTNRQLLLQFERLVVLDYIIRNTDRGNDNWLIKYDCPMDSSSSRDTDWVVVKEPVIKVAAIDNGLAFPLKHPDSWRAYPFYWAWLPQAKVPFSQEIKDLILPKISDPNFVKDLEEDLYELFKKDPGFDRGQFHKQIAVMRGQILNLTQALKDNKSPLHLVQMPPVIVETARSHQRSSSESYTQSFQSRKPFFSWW
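In this quantitative HTS, ADP production by PI4K2A was quantified luminescently after 1 h at ambient temperature; 100 microM adenosine served as plate-quality control.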
Pin1 inhibitor = human Pin1 inhibition; hit rate 0.009% among 390,000; Q13526; Pin1 FP peptide displacement, HiFluor488, 10 min; Potency, µM (top dose mostly 115 µM), hits mostly inhibitors; active = well fitted inhibition curve with a large enough effect in the polarisation, with a control signal flat, not every such curve was filed as active; inconclusive = small, poorly fitted or top-dose-only effect, or effect the other way, or a change in a side signal; inactive = no such curve, though single readings can be large or run the other way; the % refers to the polarisation
PI5P4K alpha inh = blocks human PI5P4K alpha kinase activity; P48426; hit rate 1.2% among 330,000; max response, %; PI5P4Kalpha enzyme, ADP-Glo luminescence, 60 min; hits give low values; AID 652105; active = max response of -50% or lower; inconclusive = between -30% and -50%; inactive = -30% or higher; note: value at the top dose of about 77 µM
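Enzyme plus substrate dispensed, test compounds pinned in, then ATP (5 microM final) added. After 60 min at RT, ADP-Glo reagent 1 for 45 min and reagent 2 for 30 min preceded luminescence imaging.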
Tb PGK inh = inhibitors of T. brucei phosphoglycerate kinase | PGK/GAPDH coupled, Kinase-Glo luminescence, 60 min | hit rate 0.043% among 380,000 | Potency, µM (doses to about 57.5 µM), hits mostly inhibitors | P07378 | AID 602233; active = well fitted inhibition curve with a large enough effect; inconclusive = small, poorly fitted or top-dose-only effect; inactive = no such curve, though single readings can be large or run the other way; note: nearly all actives have a fitted effect of over 60% in size
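Recombinant glycosomal PGK reaction used 1,3-bisphosphoglycerate generated in-well by GAPDH (100nM final) in 100mM TEA pH 7.6, 5mM MgCl2, 0.01% Tween-20. After 60 minutes at room temperature, ATP was read by Kinase-Glo Plus luminescence end-point.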
Numbers stand for hits; . = inactive; ? = inconclusive; / = no result shown.

SMILES	PI4K2A block	Pin1 inhibitor	PI5P4K alpha inh	Tb PGK inh
Cc1cccc(NC(=O)CSc2nnc(-c3ccco3)c(-c3ccco3)n2)c1	.	?	-61.3	.
Cc1nn(-c2ccc(Cl)cc2)c(=O)c2ccccc12	.	.	.	.
O=C(C[n+]1ccc(CCSc2ccc(F)cc2)cc1)c1ccccc1	.	?	-53.1	.
Cc1cccc(NC(=O)CSc2nnc(-c3ccco3)c(-c3ccco3)n2)c1C	.	/	-77.4	.
O=C(CSc1nnc(-c2ccncc2)n1-c1ccccc1)Nc1ccc(C(=O)O)cc1	.	.	?	.
Cc1c(Cl)sn(-c2ccc(Cl)cc2)c1=O	.	.	-73	.
COc1ccc(NS(=O)(=O)c2cc(C(=O)N3CCN(C/C=C/c4ccccc4)CC3)ccc2C)cc1	.	.	.	.
COCCc1ccc(OCC2CO2)cc1 (centres undefined)	.	/	/	/
O=C1C=CC(=Nc2ccc3c(c2)Cc2cc(F)ccc2-3)O1	.	.	-58	.
COC(=O)N/N=C/c1cc(OC)c(O)c([N+](=O)[O-])c1	.	?	.	.
Cc1cc(C2C(C#N)=C(N)SC(N)=C2C#N)c(C)s1	.	?	-56	.
CN(C)/C=C/C(=O)c1ccc(-c2ccc(Cl)cc2Cl)o1	.	.	-64	.
N#Cc1c(Cl)nsc1NC(=O)c1ccccc1	.	.	-54	.
Cc1nc(SCC(=O)c2ccc(F)cc2)n[nH]1	.	.	-74	.
O=C(N/N=C/c1ccccc1O)NC12CC3CC(CC(C3)C1)C2	.	.	.	.
CNC(=O)c1cnn2c(C)cc(C)nc12	/	.	/	/
COc1ccc(Br)cc1/C=N/NC(=O)c1ccc(COc2ccc3c(c2)CCC3)o1	.	.	.	.
CC1CCc2c(sc3ncnc(SCC(=O)Nc4ccc(C(=O)O)cc4)c23)C1 (centres undefined)	.	.	-67.2	.
CCOc1cc(/C=C2\SC(=O)N(CC(=O)Nc3ccccc3F)C2=O)cc([N+](=O)[O-])c1O	.	?	-55	.
O=C(Nc1ccc(S(=O)(=O)N2CCOCC2)cc1)c1cc(Cl)ccc1NS(=O)(=O)c1ccc(Cl)s1	.	/	/	/
CCc1ccc(C(=O)c2cc3ccc(O)cc3oc2=O)cc1	.	.	?	.
NS(=O)(=O)c1ccc(N/N=C/c2ccc(O)c(O)c2O)c([N+](=O)[O-])c1	.	?	-75.4	.
COc1cccc(C2c3c(ncn(-c4ccc(Br)cc4)c3=N)Oc3ccc4ccccc4c32)c1 (centres undefined)	/	.	/	/
c1ccc(-c2nc(-c3ccccn3)no2)cc1	?	.	/	/
CC(C)n1nc(-c2cc3cc(O)ccc3[nH]2)c2c(N)ncnc21	.	/	/	/
SMILES	PI4K2A block	Pin1 inhibitor	PI5P4K alpha inh	Tb PGK inh
CCCc1nc2c(=O)n(C)c(=O)nc-2n(C)n1	-61	?	.	?
CC(C)(CS(=O)(=O)[O-])NC(=O)CC[N+](C)(C)CCO	.	/	?	2.2µM
CC(=O)Nc1sc2c(c1-c1nccs1)CCNC2	/	.	/	/
Cn1c(N)c(C(=O)COC(=O)C2Cc3ccccc3CN2S(C)(=O)=O)c(=O)n(C)c1=O (centres undefined)	.	/	-61	.
NC(=O)C1CCN(c2ncc(-c3ccc4c(c3)OCO4)s2)CC1	/	.	/	/
Oc1nc(Nc2ccc(Cl)cc2Cl)sc1/C=C1\C=Nc2ccccc21	.	.	-57	.
O=c1[nH]c(/C=C\c2ccc(O)cc2)nc(O)c1[N+](=O)[O-]	.	.	-89	.
COc1ccc(O)c(/C=N/NC(=S)Nc2cccc(S(=O)(=O)N(C)C)c2)c1	.	.	-56	.
CN(C)S(=O)(=O)c1cccc(NC(=S)N/N=C/c2ccc(O)c(O)c2O)c1	.	/	-97	.
O=C(Nc1cc(Sc2ccccn2)cc([N+](=O)[O-])c1)c1ccc([N+](=O)[O-])cc1	.	.	-75	.
Cc1nn(-c2ccccc2)c(C)c1/C=N/n1c(-c2ccc(Cl)cc2)n[nH]c1=S	.	.	.	.
O=C(O)c1cc(O)c2c(c1)C(=O)c1cccc(O)c1C2=O	.	?	-91	.
COC(=O)Cc1[nH]n(-c2nc3ccccc3s2)c(=O)c1C(C)=O	-53.0	.	.	.
[O-][n+]1cccc2c(Br)cc(Br)c(O)c21	.	?	.	.
Cc1[nH][nH]c(=O)c1C(c1ccc(-c2ccc(F)cc2)o1)c1c(C)[nH][nH]c1=O	?	.	.	.
CC(=O)c1cc2ccc(O)cc2oc1=O	.	?	?	.
N#Cc1c(NC(=O)/C=C/c2ccco2)sc2c1CCCC2	.	.	-63	.
NC[C@H]1O[C@H](O[C@H]2[C@H](O[C@@H]3O[C@H](CO)[C@@H](O)[C@H]3O)C(O)[C@H](N)C[C@@H]2N)[C@H](N)[C@@H](O)[C@@H]1O (some centres undefined)	.	/	/	/
O=C(COC(=O)c1c2c(nc3ccccc13)/C(=C\c1ccco1)CC2)NC1CCCC1	?	?	-55.3	.
